An excerpt weighted towards active compounds, which were near 22% of everything screened.
E-sel TNF inh: TNF alpha driven E-selectin expression inhibition; AID 1246; 0.71% of 120,000 active; inhibition, % at 2 µM; HUVEC TNFa-induced E-selectin immunofluorescence, high content;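 active means inhibition above the batch mean plus 3 SD, and confirmed as a hit on visual image review, cut at about 43% in these data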;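 further: 0% = TNF-stimulated DMSO wells and 100% = unstimulated control wells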
cytoskel mod: alters cytoskeleton assembly in HUVEC cells; HUVEC TNFa F-actin phalloidin imaging, high content; inhibition, % at 2 µM; 0.18% of 91,000 active;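 active means inhibition above the batch mean plus 3 SD and confirmed as a hit by visual image inspection, cut at about 30% in these data, passing the limit was not always enough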
CYP2C9 inh: blocks human cytochrome P450 2C9. P11712. CYP2C9 Supersomes, luciferin-H conversion, luminescence. inhibition, % at 5 µM. 20% of 96,000 active;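 active means blocking of liver enzyme CYP2C9 beyond about 50% at 5 µM, limit read from the data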
Target sequence (P11712 whole entry, looked up): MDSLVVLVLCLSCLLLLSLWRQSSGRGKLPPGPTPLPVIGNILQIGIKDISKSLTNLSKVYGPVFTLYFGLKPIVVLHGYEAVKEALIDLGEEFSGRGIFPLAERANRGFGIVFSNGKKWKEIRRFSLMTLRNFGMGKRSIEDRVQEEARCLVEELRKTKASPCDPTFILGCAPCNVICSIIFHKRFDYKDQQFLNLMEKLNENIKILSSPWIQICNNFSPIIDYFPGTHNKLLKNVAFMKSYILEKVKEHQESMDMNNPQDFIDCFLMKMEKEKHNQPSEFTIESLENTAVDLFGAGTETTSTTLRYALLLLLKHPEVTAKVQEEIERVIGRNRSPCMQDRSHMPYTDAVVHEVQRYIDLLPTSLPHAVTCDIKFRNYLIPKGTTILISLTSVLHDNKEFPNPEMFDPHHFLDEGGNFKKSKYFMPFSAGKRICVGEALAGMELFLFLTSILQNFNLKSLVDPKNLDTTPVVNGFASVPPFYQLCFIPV
CYP2C19 inhib: inhibitors of human CYP2C19 | P33261 | CYP2C19 Supersomes, luciferin-H EGE luminescence, 30 min | inhibition, % at 5 µM | 21% of 96,000 active | AID 778;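 active means CYP2C19 inhibition above a set limit at 5 µM in the primary screen, cut at about 50% in these data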;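 further: plate controls were negative control wells for no effect and 2.5 mM tranylcypromine positive control for full effect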
CYP2C19 act: cytochrome P450 2C19 (human) activation. 96,000 tested, under 10 active. AID 1025. activation factor at 5 µM. P33261. recombinant CYP2C19, luciferin-H EGE luminescence; active compounds read high; 0 = fully inhibited enzyme, 1 = untreated enzyme;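 active means activation factor of at least 2 at 5 µM in the primary screen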;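 further: 0 = wells with 2.5 mM tranylcypromine and 1 = vehicle-only wells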
CYP2C9 act: increases human cytochrome P450 2C9 activity | P11712 | recombinant CYP2C9, luciferin-H conversion, luminescence; active compounds read high; factor 1 = untreated enzyme, 0 = blocked | activation factor at 5 µM | 1.4% of 96,000 active;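 active means activation factor of 2 or more for CYP2C9 at a 5 µM dose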;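 further: 0 = sulfaphenazole-blocked wells and 1 = vehicle-only wells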
Starred values were filed as active, the others as inactive; ? = inconclusive; nt = not tested or not shown.

SMILES	E-sel TNF inh	cytoskel mod	CYP2C9 inh	CYP2C19 inhib	CYP2C19 act	CYP2C9 act
O=C(CSc1nnc(-c2ccncc2)n1Cc1ccccc1)NCCc1ccccc1	-7	-13	63*	71*	0.3	0.4
Clc1cccc(CNc2nnnn2-c2ccccc2)c1	4	-10	23	12	0.9	0.8
CCOC(=O)CNC(c1ccccc1)c1cc(Br)ccc1NC(=O)CCN1CCOCC1 (stereo not drawn)	2	nt	nt	nt	nt	nt
COc1ccccc1C(=O)Nc1sc2c(c1C(=O)NCc1ccco1)CCCC2	9	0	84*	18	0.8	0.2
CS(=O)(=O)N(CCc1ccccc1)CC(=O)NCc1cccnc1	3	10	36	93*	0.1	0.6
CC(C)N(C(=O)C(=O)c1cccn1-c1ccccc1C#N)C(C)C	12	-10	27	54*	0.5	0.7
CCCCN(CC)C(=O)Cc1cn(C)c2ccccc12	17	nt	-238	95*	0	3.4*
CC1=C(C)CS(=O)N(c2ccc(S(N)(=O)=O)cc2)C1 (stereo not drawn)	8	-1	-142	37	0.6	2.4*
Cc1ccc(CNC(=O)/C(C#N)=C\c2ccc(N(C)C)cc2)cc1	-10	3	1	-4	1	1
Cc1nn(CC(=O)Nc2ccc(C(=O)N(C)C)cc2)c(=O)c2ccccc12	10	34*	-15	-25	1.2	1.1
Cc1c(C(=O)N2CCN(c3ccccn3)CC2)sc2ncnc(N3CCOCC3)c12	11	-12	58*	19	0.8	0.4
CCC(C)Nc1nc2c(c(=O)n(C)c(=O)n2C)n1Cc1ccc(F)cc1 (stereo not drawn)	-4	-19	49	24	0.8	0.5
O=C(/C=C/c1ccccc1F)c1ccoc1	-12	3	2	2	1	1
O=C(NCCc1csc(-c2cccnc2)n1)c1ccccc1	2	6	65*	82*	0.2	0.4
COc1cc(CNC2CCCC2)cc(OC)c1	5	29	40	71*	0.3	0.6
COC(=O)c1cn(NC(=O)COc2ccc(Cl)cc2)c(=O)c2ccccc12	4	nt	nt	nt	nt	nt
COCCNC(=O)CN(C)S(=O)(=O)c1ccc(Br)cc1	-3	nt	nt	nt	nt	nt
CCCn1c(SCC(=O)Nc2ccccc2Oc2ccccc2)n[nH]c1=O	7	-9	74*	81*	0.2	0.3
Cc1ccc(-c2nnc3c4ccccc4c(C)nn23)cc1S(=O)(=O)N1CCN(CCO)CC1	-10	13	26	21	0.8	0.7
Cc1cc(NC(=O)c2noc3c2CCCC3)nn1Cc1ccc(Cl)cc1	nt	-7	11	6	0.9	0.9
CC(=O)c1cccc(NC(=O)N2CCCC2C(=O)NCc2ccc(C)cc2)c1 (stereo not drawn)	-20	7	31	48	0.5	0.7
N#Cc1ccc(COC(=O)CSc2nnc(C3CCCCC3)n2N)cc1	-63	10	13	15	0.8	0.9
COC(=O)c1ccccc1NC(=O)c1ccc(-c2cccc(Cl)c2)o1	44*	?	6	8	0.9	0.9
CCn1nnnc1-c1ccc(OC)c(S(=O)(=O)NCCc2ccccc2)c1	51	nt	68*	89*	0.1	0.3
Cc1cccc(NS(=O)(=O)c2ccc3c(c2)OCCO3)c1	9	-8	18	100*	0	0.8
SMILES	E-sel TNF inh	cytoskel mod	CYP2C9 inh	CYP2C19 inhib	CYP2C19 act	CYP2C9 act
COC(=O)c1[nH]c2ccc(Cl)cc2c1NC(=O)CN1CCc2cc(OC)c(OC)cc2C1	-31	-7	89*	87*	0.1	0.1
CCOC(=O)c1cc2sc(C)cc2n1CCCN1C(=O)c2ccccc2C1=O	10	-16	57*	14	0.9	0.4
CC(Sc1nncn1C)C(=O)Nc1nnc(-c2ccccc2)s1 (stereo not drawn)	4	9	51*	12	0.9	0.5
CCn1c2ccccc2c2cc(NC(=O)CSc3nnc(-c4cccc(F)c4)o3)ccc21	-10	-13	70*	91*	0.1	0.3
NC(=O)C1CCN(C(=O)Cn2cccc2C(=O)c2ccccc2)CC1	-23	0	1	-4	1	1
CCOC(=O)COc1ccc(C2NC(C(=O)O)CS2)cc1 (stereo not drawn)	-56	nt	-1	3	1	1
CC1CCCCN1Cc1nc2c(c(=O)n(C)c(=O)n2C)n1CCc1ccccc1 (stereo not drawn)	18	6	31	19	0.8	0.7
COC(=O)c1nnn(CC(=O)NC(=O)Nc2cccc(C)c2C)c1C(=O)OC	-12	nt	nt	nt	nt	nt
O=C(CSc1nnc(-c2cccnc2)n1-c1ccccc1)N1CCN(c2ccc(F)cc2)CC1	24	nt	64*	92*	0.1	0.4
COC(=O)Cc1c(C)c2c(OCc3nn[nH]n3)cc(C)cc2oc1=O	-24	32	17	7	0.9	0.8
COc1ccccc1-n1cnc2cc(NCc3cccs3)ccc21	-9	32*	-70	70*	0.3	1.7
CCC(C)(C)n1nnnc1C(c1cccnc1)N1CCC(Cc2ccccc2)CC1 (stereo not drawn)	-25	nt	nt	nt	nt	nt
COc1ccc(/C=N/n2c(SC)nnc2-c2ccccc2)cc1C	-11	-19	32	54*	0.5	0.7
CCOc1ccc(C(C(=O)NC2CCCC2)N(Cc2ccccc2)C(=O)c2nsc(Cl)c2Cl)cc1 (stereo not drawn)	-31	-37	25	8	0.9	0.8
COc1ccc(OC)c(NC(=O)CC2SC(=Nc3ccccc3)N(CCc3ccccn3)C2=O)c1 (stereo not drawn)	-10	nt	nt	nt	nt	nt
COC(=O)c1cccc(-n2cnnn2)c1	-20	2	nt	nt	nt	nt
COc1ccccc1CNC(=O)C1CC(=O)N(c2ccc(C)c(C)c2)C1 (stereo not drawn)	13	14	-152	58*	0.4	2.5*
O=C(Cn1[nH]c(=O)c2ccccc2c1=O)OCC(=O)N1CCCc2ccccc21	-12	-16	43	51*	0.5	0.6
O=C(CN1CCOCC1)Nc1nc2cc([N+](=O)[O-])ccc2s1	-10	nt	nt	nt	nt	nt
COc1ccc(NC(=O)/C(=C\c2ccc(OS(=O)(=O)c3ccc(C)cc3)cc2)NC(=O)c2ccccc2)cc1	15	-3	43	14	0.9	0.6
COc1ccc(N(C)C(=S)Nc2ccc3nc(C)c(C)nc3c2)cc1	-4	nt	nt	nt	nt	nt
Cc1ccc(C(=O)CC2(O)C(=O)N(CCc3ccccc3)c3ccc(Br)cc32)o1 (stereo not drawn)	24	2	93*	98*	0	0.1
Cc1ccccc1CNC(=O)c1ccccc1C	1	6	9	54*	0.5	0.9
O=C(NNC(=O)c1sccc1-n1cccc1)c1ccc(Cl)cc1	-17	13	-171	6	0.9	2.7*
CCOP(=O)(OCC)c1nc(-c2cccc3ccccc23)oc1NCc1ccccc1	36	-8	37	30	0.7	0.6
Cc1cccc(C)c1NC(=O)CSc1ncnc2nc[nH]c12	nt	8	-3	3	1	1
O=C(Cc1cn2ccsc2n1)Nc1nc2c(s1)CCCC2	nt	14	52*	47	0.5	0.5
CC1(C)CC(=O)C2=C(C1)N=C1c3ccccc3C(=O)C1C2c1ccc(Cl)cc1 (stereo not drawn)	9	23	92*	81*	0.2	0.1
CCOC(=O)CSc1nnc(-c2ccccc2OC)o1	-13	-6	-95	36	0.6	2*

Compound activity as filed in PubChem BioAssay.
